Source: ChEMBL document CHEMBL1157539, “Thousands of chemical starting points for antimalarial lead identification” (Nature, 2010)

These molecules were tested on HepG2 (assay: GSK_TCMDC: Percent inhibition of human HepG2 cell line. Test compounds present at 10uM.).
Type: functional

Row | SMILES | Inhibition
1 | Cc1ccc(F)c(C(=O)Nc2cccc(-c3nn4ccccc4c3-c3ccnc(Nc4cccc(F)c4)n3)c2)c1F | 35%
2 | O=C(NCCN1CCOCC1)c1ccc(N2CCC(Oc3ccc4ccccc4c3)CC2)nc1 | 1%
3 | COc1ccc2ccccc2c1C=NN=c1cc(C)[nH]c2cc(C(F)(F)F)ccc12 | 1%
4 | Cc1cccc2nc(-c3ccc(-c4cccc(NC(=O)Nc5ccsc5)c4)s3)[nH]c12 | 30%
5 | CN1CCN(c2ccnc3ccc(NC(=O)Cc4ccc(-c5ccncc5)c5ccccc45)cc23)CC1 | 32%
6 | COc1cc(/C=N/Nc2nc(Nc3ccccc3)nc(Nc3ccccc3)n2)ccc1OCc1ccccc1[N+](=O)[O-] | 8%
7 | COc1ccc2nccc([C@@H](O)CN3CCC(NCCOc4ccc(F)cc4F)CC3)c2c1.O=C(O)C(=O)O | 13%
8 | Cl.O=S(=O)(Nc1cc2c(cc1OCCCN1CCCCC1)CCNCC2)c1ccc(-c2ccc(Cl)cc2)cc1 | 77%
9 | Cc1cc(-c2ccc(O)c(CNC3CCCCC3)c2)cnc1N | 27%
10 | CCCCOc1cc(CNCCCCCCNCc2cc(OCCCC)cc3ccccc23)c2ccccc2c1.CS(=O)(=O)O | 99%
11 | CC(=O)N/N=C/[C@H](CCc1ccccc1)NC(=O)[C@H](CC(C)C)NC(=O)c1ccc(OCCN2CCOCC2)cc1 | 4%
12 | COc1ccc(O)cc1/C=N/Nc1ccnc2cc(Cl)ccc12 | 0%
13 | c1ccc(-c2cccnn2)cc1 | 0%
14 | O=C(Nc1ccc2c(c1)CN(Cc1ccc(N3CCCC3)o1)CCC2)c1cncs1.O=CO | 15%
15 | CCCc1ccc(S(=O)(=O)NC2CCN(c3ccnc(Nc4ccc(F)cc4)n3)C2)cc1 (configuration not stated) | 40%
16 | O=C(Nc1nc2cc(S(=O)(=O)NCCc3ccc(F)cc3)ccc2n1CCCn1ccnc1)c1ccc(Cl)cc1.O=C(O)C(F)(F)F | 18%
17 | O=C(Nc1cccc(-c2ccc(-c3nc4cc(C(F)(F)F)ccc4[nH]3)s2)c1)c1c[nH]cn1 | 55%
18 | CN(C)CC1CCCN1Cc1ccccc1-c1cnn(C)c(=O)c1Oc1cccc(C#N)c1.O=C(O)C(F)(F)F (configuration not stated) | 26%
19 | Cc1ccc(Cc2cnc(CN3CCCCC3)c(O)c2)cc1.Cl | 4%

Row | SMILES | Inhibition
20 | COc1ccc(Cl)cc1S(=O)(=O)Nc1cccc(CCN2CCC(N3CCCCC3)CC2)c1 | 33%
21 | Cc1nc2c(c(O)c1Cl)-c1ccc(Oc3cccc(C(F)(F)F)c3)cc1C2=O | 25%
22 | Cc1cc(N(C)C)nc(Nc2ccc(NC(=O)C3CCCCC3)cc2)n1 | 3%
23 | CN(C)CCOc1cc(NC(=O)Nc2ccc(-c3ccncc3)c(C(F)(F)F)c2)ccc1Cl | 36%
24 | Cc1cc(OCCCN2CCC(NS(=O)(=O)c3ccc(Cl)c(Cl)c3)C2)c2ccccc2n1 (configuration not stated) | 28%
25 | Cc1noc(C)c1-c1cccc(CNCc2cccc(-c3ccc(-c4nc5ccccc5[nH]4)s3)c2)c1.O=C(O)C(F)(F)F | 24%
26 | COc1ccc(C(=O)Nc2cc(Br)c3c(c2)CNCC3)cc1C(F)(F)F.Cl | 13%
27 | COc1ccc(CNCc2ccccc2)cc1-c1ccc(S(=O)(=O)NCCN2CCCC2)c(C)c1.O=C(O)C(F)(F)F | 33%
28 | CCc1cn2c3c(cc(C(=O)N[C@@H](Cc4cc(F)cc(F)c4)[C@H](O)CNC4CCOCC4)cc13)N(C)S(=O)(=O)CC2.O=CO | 1%
29 | O=C(O)C(F)(F)F.O=[N+]([O-])c1cccc(CNC2CCN(Cc3ccc(-c4ccccc4)cc3)CC2)c1 | 25%
30 | CC(C)(C)c1cc(C(=O)N2CCN(c3cnccn3)CC2)n(Cc2ccccc2)n1 | 0%
31 | Cc1[nH]c(C)c(-c2ccc(Nc3ccc(C(F)(F)F)cn3)cc2)c(=O)c1Br | 30%
32 | N=C(N)Nc1nc(-c2cccc(NCCCCCCCCON3C(N)=NC(N)=NC34CCCCC4)c2)cs1.O=C(O)C(F)(F)F | 3%
33 | Cc1nc(N)nc(N)c1-c1ccc2ccccc2c1 | 60%
34 | Cc1sc(CNCCCNc2cc(=O)c3ccccc3[nH]2)c(C(F)(F)F)c1C.Cl | 0%
35 | Cn1nccc1C(=O)NCCNCc1ccc(-c2cccc(-c3nc4cc(F)ccc4[nH]3)c2)cc1.O=C(O)C(F)(F)F | 37%
36 | COc1cc2ccccc2cc1CNCCCCCCNCc1cc2ccccc2cc1OC.CS(=O)(=O)O | 98%
37 | COc1ccccc1N(C)CCNc1cc(C)nc(Nc2ccc(C)cc2)n1 | 9%
